Measured values taken from PubChem BioAssay AID892 (National Center for Advancing Translational Sciences (NCATS), 2007).
In all, about 75,000 compounds went through this assay and about 20 (0.03%) were called active. Calls come from the whole dose curve; as a rule, active = well fitted inhibition curve with a large enough effect; inconclusive = small, poorly fitted or top-dose-only effect; inactive = no such curve, though single readings can be large or run the other way. Only a sample is shown. Square brackets hold non-standard residues; d marks the D form. Peptide text beside a SMILES is read from it. ξ: configuration not given here. ξV = CC(C)C(N)C(=O)O

Target: Breast cancer type 1 susceptibility protein (Homo sapiens) (UniProt P38398)
Assay: qHTS Assay for Inhibitors of BRCT-Phosphoprotein Interaction (Red Fluorophore)
Settings: BRCT-phosphopeptide binding, red fluorescence polarization; series mostly up to 76.9 µM
Method: NIH Molecular Libraries Screening Centers Network [MLSCN]
NIH Chemical Genomics Center [NCGC]
PI Name: Natarajan, Amarnath; University of Texas
A complex of BRCT (C-terminal portion of BRCA1, MW ~35 kDa, His-tagged) and fluorescently labeled pBACH1 phosphorylated 10 aa peptide fragment of BACH1, a helicase implicated in DNA repair, is incubated with library members. Inhibitors of BRCT-pBACH1 binding are detected by a decrease in the fluorescence polarization (FP) of the fluorophore. In order to minimize the effect of fluorescence artifacts and to increase the overall robustness of the screen, the compound library members were incubated in separate reactions with rhodamine-labeled probe-protein complexes. Protein and labeled probes were supplied by Dr. Amarnath Natarajan, Department of Pharmacology and Toxicology, University of Texas Medical Branch Galveston, TX.
Assay Buffer: 16mM Na2HPO4, 4 mM NaH2PO4, 150 mM NaCl, 1 mM EDTA, 1 mM DTT, 0.02% NaN3, and 0.01% Tween 20 at pH 7.3.
Assay Controls: 100 nM TAMRA labeled decapeptide dispensed into columns 3 and 4 to generate negative control (full inhibition of
binding, -100 % activity). 100 nM labeled decapeptide/100 nM protein in columns 1, 2, 5 - 48. Titration of unlabeled decapeptide control (from 10 mM, then 1:2 dilution in duplicate) pin-transferred to column 2, rows 1 to 16. Column 1 is neutral.
Three uL of reagents were dispensed to 1536-well Greiner black solid-bottom plates. Compounds and controls (23 nL) were transferred via Kalypsys PinTool. The plates were incubated for 12 min at room temperature, and then read on ViewLux (Perkin-Elmer) High-throughput CCD imager using BODIPY for the rhodamine-labeled decapeptide probe polarization filter sets. During dispense, reagent bottles were kept submerged into 4 deg C water bath and all liquid lines were covered with aluminum foil to minimize probe and protein degradation. All screening operations were performed on a Kalypsys robotic system (Kalypsys, Inc., San Diego, CA) containing one RX-130 and two RX-90 anthropomorphic robotic arms. The timing and order of assay plates passing through the screening system were adjusted such that each compound library plate was assayed against the fluorescein- and rhodamine-labeled assay systems at immediately adjacent time points.
% is set by controls: 0 for no effect and ±100 for the full control effect.

Sequence of Breast cancer type 1 susceptibility protein (Homo sapiens) (P38398 whole entry, looked up): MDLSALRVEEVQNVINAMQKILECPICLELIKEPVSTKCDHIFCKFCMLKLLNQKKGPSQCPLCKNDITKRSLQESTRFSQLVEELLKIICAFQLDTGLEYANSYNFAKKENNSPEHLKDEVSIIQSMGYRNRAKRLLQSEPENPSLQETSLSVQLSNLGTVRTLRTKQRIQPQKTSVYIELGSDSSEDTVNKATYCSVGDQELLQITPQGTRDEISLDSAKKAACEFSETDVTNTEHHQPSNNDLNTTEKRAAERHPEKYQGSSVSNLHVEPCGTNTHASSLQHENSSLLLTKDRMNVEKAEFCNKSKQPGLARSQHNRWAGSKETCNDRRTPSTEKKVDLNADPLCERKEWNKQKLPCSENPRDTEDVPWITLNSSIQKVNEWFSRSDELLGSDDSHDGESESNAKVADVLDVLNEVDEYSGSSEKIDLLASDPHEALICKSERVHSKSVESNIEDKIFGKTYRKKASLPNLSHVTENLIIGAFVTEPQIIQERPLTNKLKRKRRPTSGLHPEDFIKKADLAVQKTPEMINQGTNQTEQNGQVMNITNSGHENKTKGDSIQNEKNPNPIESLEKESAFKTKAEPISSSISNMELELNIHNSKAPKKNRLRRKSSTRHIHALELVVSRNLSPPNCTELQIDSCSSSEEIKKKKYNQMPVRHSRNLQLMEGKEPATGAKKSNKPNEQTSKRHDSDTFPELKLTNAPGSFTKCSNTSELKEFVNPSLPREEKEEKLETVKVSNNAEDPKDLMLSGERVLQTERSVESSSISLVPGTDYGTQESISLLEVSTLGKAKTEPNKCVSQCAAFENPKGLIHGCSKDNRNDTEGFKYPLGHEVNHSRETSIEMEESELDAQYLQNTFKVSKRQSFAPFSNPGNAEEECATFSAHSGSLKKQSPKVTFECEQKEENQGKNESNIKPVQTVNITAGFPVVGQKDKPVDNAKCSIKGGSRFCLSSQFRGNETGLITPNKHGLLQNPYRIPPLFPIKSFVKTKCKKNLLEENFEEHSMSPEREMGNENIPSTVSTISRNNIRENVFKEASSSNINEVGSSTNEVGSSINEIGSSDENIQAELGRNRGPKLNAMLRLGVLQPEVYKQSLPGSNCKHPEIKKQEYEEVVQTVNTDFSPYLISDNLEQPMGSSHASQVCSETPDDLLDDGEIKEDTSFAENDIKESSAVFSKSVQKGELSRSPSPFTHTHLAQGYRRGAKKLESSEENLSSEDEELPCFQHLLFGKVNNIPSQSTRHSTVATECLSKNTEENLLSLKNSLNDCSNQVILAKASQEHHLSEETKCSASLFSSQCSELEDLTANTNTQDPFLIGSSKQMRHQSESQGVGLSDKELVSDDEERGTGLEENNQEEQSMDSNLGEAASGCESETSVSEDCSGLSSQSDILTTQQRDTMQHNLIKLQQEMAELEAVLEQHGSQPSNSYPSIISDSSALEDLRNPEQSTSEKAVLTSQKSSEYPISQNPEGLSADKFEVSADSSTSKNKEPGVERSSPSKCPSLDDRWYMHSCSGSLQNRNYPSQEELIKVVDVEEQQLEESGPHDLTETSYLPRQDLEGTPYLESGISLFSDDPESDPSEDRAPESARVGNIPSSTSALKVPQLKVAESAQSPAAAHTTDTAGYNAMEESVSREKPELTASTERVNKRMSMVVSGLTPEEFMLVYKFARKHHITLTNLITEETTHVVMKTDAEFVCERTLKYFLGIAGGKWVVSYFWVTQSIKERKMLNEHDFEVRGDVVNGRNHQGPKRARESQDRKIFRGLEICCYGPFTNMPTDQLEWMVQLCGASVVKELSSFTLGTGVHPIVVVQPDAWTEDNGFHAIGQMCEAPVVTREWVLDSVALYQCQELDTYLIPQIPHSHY

Activity change, negative = inhibition, inactive:
CCS(=O)(=O)N1CCN(C(=O)c2cccs2)CC1
Cc1nc2cnc(Nc3ccccc3)nc2n(Cc2ccc(F)cc2)c1=O
CCCCC[C@H](O)CCCC(=O)O
COc1ccc(-c2cc(C(F)(F)F)nc(SCCC(=O)NCc3ccco3)n2)cc1
CCn1cc(C(=O)NCC2COc3ccccc3O2)c2cc(OC)c(OC)cc2c1=O (stereo not given)
CC(=O)NC(C(=O)NCC(N)=O)C(C)C (stereo not given) (Ac-[ξV]-Gly-NH2)
CN1CCCC1CCO[C@@](C)(c1ccccc1)c1ccc(Cl)cc1 (stereo not given in full)
Nc1ccccc1N
COC(=O)[C@@H]1C[C@H]2CC[C@H](O)C[C@H]2N1Cc1ccc(N2CCN(C)CC2)cc1
O=C(O)c1cccc(S(=O)(=O)NCCO)c1 1.54% [at 15.4 µM]
CCCN1[C@H](C(=O)OC)C[C@@]2(O)[C@@H](O)[C@@H](O)[C@@H](O)C[C@@H]12
CCOC(=O)c1sc(NC(=S)n2cc(C)cn2)c(C(=O)OCC)c1C
CCc1nc(C)cn1S(=O)(=O)c1cc(OC)c(C)cc1C
COc1ccc(CN2C(=O)CN=C2Nc2ccc(C)cc2C)cc1
COc1ccc2c(c1OC)C(=O)N(c1ncn[nH]1)C2
C=CCn1c(COc2ccccc2)nnc1SCC(=O)NCC(=O)OCC
Clc1ccc(C2[C@H]3CN(CC4CCCCC4)[C@H](c4ccccc4)C34CC2(c2cccnc2)C4)cn1 (stereo not given in full)
COCC(=O)N1CCC2(CCCN(c3ccccc3)C2)CC1
Cc1cccc(Cn2c(SCCO)nc3c2c(=O)n(C)c(=O)n3C)c1
CS(=O)(=O)N(CC(=O)N1CCOCC1)c1ccc2c3c(cccc13)CC2
Cc1cc(C)nc(SCc2nnc(SCC(=O)Nc3ncc(C)s3)n2Cc2ccco2)n1
CCOc1ccc(CNC(=O)C2CC(=O)N(C3CCCC3)C2)cc1OC (stereo not given)
O=C(Nc1cccc(F)c1)c1ccc(S(=O)(=O)N2CCCC2)cc1
COc1ccc(-c2cc(C(F)(F)F)n3nc(C(=O)N4CCOCC4)c(Cl)c3n2)cc1
O=C(OCC(O)C(O)COC(=O)c1ccccc1)c1ccccc1 (stereo not given)
O=C(c1cnn2ccccc12)N1CCc2ccccc21
CCCNS(=O)(=O)c1ccc2c(c1)CCCN2C(C)=O
CC1Cc2ccccc2N1C(=O)Cn1cnc2ccccc2c1=O (stereo not given)
COC(=O)COc1ccc(S(=O)(=O)Nc2ccc(NC(C)=O)cc2)cc1
O=C1CCC(C(=O)Nc2ccc(OC(F)F)cc2)N1 (stereo not given)
CCOC(=O)N1CCN(C(=O)c2cc3c(-c4ccc(Cl)cc4)nn(C)c3s2)CC1
O=C1c2cccnc2C(=O)N1Cc1cccs1
Nc1nc(N)c2[nH]c(CNc3ccc(C(=O)O)cc3)nc2n1 1.19% [at 15.4 µM]
O=C(O)[C@@H]1[C@@H](C(=O)O)[C@]23C[C@@]2(C(=O)O)[C@]2(C(=O)O)CCC3=C3CCCC312 1.09% [at 15.4 µM]
CC(=O)Nc1ccc(S(=O)(=O)N2CCN(CCCOc3cc(C)ccc3C)CC2)cc1
O=C(CSc1nc2[nH]ncc2c(=O)n1-c1ccccc1)N1CCCc2ccccc21
CC(C)CNC(=O)C1CCCN(S(=O)(=O)c2ccc(-n3cnnn3)cc2)C1 (stereo not given)
Cn1c(N)c(C(=O)COC(=O)c2cc(C(F)(F)F)nc3c(C(F)(F)F)cccc23)c(=O)n(C)c1=O
CCCC1CC(C)(C(=O)Cn2[nH]c(=O)ccc2=O)OC1=O (stereo not given)
C[C@@H]1O[C@@H](OC[C@H]2O[C@@H](Oc3c(-c4cccc(O)c4O)oc4cc(O)cc(O)c4c3=O)[C@H](O)[C@@H](O)[C@@H]2O)[C@H](O)[C@H](O)[C@H]1O
CCOC(=O)C1CCCCN1Cc1ccc(OC)c(OC)c1OC (stereo not given)
O=C(Nc1c(-c2ccccc2)nc2c(Br)cc(Br)cn12)c1ccco1
Cc1ccc(S(=O)(=O)N2CCN(C(=O)CCC(=O)NC3CCCc4ccccc43)CC2)cc1 (stereo not given)
C[C@@H]1C[C@H]2[C@@H]3C[C@H](F)C4=CC(=O)C=C[C@@]4(C)[C@]3(F)[C@H](O)C[C@]2(C)[C@@]1(O)C(=O)CO
Cc1oc(CC(C)C)c(CN2CCCC2)c1C(=O)O
Fc1ccc(OCc2nn3c(Cn4nnc5ccccc54)nnc3s2)cc1
COc1ccc(OC)c(NC(=O)CCN2CCC(C)CC2)c1
COC(=O)c1c(-c2ccc(C)cc2)csc1N
O=C(OC(C(=O)NC1CCCC1)c1ccc(F)cc1)c1ccno1 (stereo not given)
CCOc1ccccc1NC(=O)CCc1ccc(C)o1
Cc1c(C(=O)OCC(=O)N(CCC#N)c2ccccc2)oc2c1ccc1ccccc12
O=C1c2cccnc2C(Nc2ccc(S(=O)(=O)N3CCCCCC3)cc2)N1Cc1ccccc1 (stereo not given)
Cc1cc(C)n(C(=O)c2ccc(S(=O)(=O)N3CCCC3)cc2)n1
Cn1c(SCc2nc3ccccc3s2)nnc1-c1ccc2c(c1)OCO2
COC(=O)[C@@H]1C[C@@]2(O)[C@H](O)[C@H](O)[C@H](O)C[C@H]2N1Cc1ccc(C(C)(C)C)cc1
CC1=C(C(=O)OCc2ccccc2)C(c2ccco2)n2ncnc2N1 (stereo not given)
CCOC(=O)N1CCC(NC(=O)C(C)n2c3ccccc3c3cnn(C)c(=O)c32)CC1 (stereo not given)
C=CCNc1nnc(C)c2ccccc12
COc1cccc(N(CC(=O)Nc2cccc(F)c2)S(C)(=O)=O)c1
Cc1cnc(CNc2ncncc2-c2ccccc2Cl)cn1
O=C(Cn1nc(C(F)(F)F)c2c1CCC2)NCc1ccc(F)cc1
O=C1CC(N2CCN(C(c3ccccc3)c3ccccc3)CC2)C(=O)N1 (stereo not given)
CCOC(=O)c1cccc(NC(=O)CCc2c(C)nc3ncnn3c2C)c1
C/C(=C\c1ccco1)C1Nc2cccc3cccc(c23)N1
Brc1ccc(OCCn2ccnc2)cc1
O=C(Cl)c1ccccc1[N+](=O)[O-]
CO/N=C\[C@@H](C)[C@H](OCc1ccccc1)C(C)C -2.08% [at 15.4 µM]
Cc1cccc(-c2cc(=O)c3cc(C)ccc3o2)c1
Cc1cnc(NC(=O)CSc2nnc(-c3ccc(Cl)cc3Cl)n2N)s1
CCn1nnc(NC(=O)c2cc(Cl)c(OC)c(Cl)c2)n1
O=C(CSc1nnc2scc(-c3ccc(F)cc3)n12)NCc1ccco1
O=C(CSc1nnc2ccccn12)c1ccccc1
CN(C)/C=N/c1cc(=O)n(C)c(=O)n1CC1CC1
CCn1c(CSc2nncn2-c2ccc(OC)cc2)nc2cc(S(=O)(=O)N(C)C)ccc21
Cc1ccc(C(=O)Nc2nnc(-c3ccncc3)s2)o1
CCCN(CCC)C(=O)C1c2ccccc2Oc2ccccc21
O=C(NCCc1ccco1)c1nn(Cc2ccccc2)c(=O)c2ccccc12
COC(=O)c1c(NC(=O)CSc2nncs2)sc2c1CCCCC2
CCOC(=O)N1CCN(C(=O)c2nn(-c3ccc(C)cc3)c(=O)c3c2c2ccccc2n3C)CC1
CCOC(=O)c1nnn(CC(=O)Nc2cccc(F)c2)c1C(=O)OCC
CCC1=C(OC(=O)N(CC)CC)N2C(=O)OC(=NCC3CC3)[C@]2(C)[C@H]2C1=CC[C@H]1C(=O)N(CC(=O)OC)C(=O)[C@H]12
COc1ccc(C(=O)NCc2cn3ccccc3n2)cc1
COc1cccc(-c2cc(NCCc3c[nH]c4ccc(OC)cc34)ncn2)c1
COCCNC(=O)CSc1nc2c(n1-c1ccccc1)CCCC2
COc1ccccc1N=C1SC(C)CN1C(=O)C1CCC1 (stereo not given)
Cc1ccc2[nH]c3c(c2c1)CN(C(=O)CN1CCN(c2ccccc2)CC1)CC3
CC(NC(=O)c1cc(-c2ccccc2)on1)c1ccccc1 (stereo not given)
O=S(=O)(c1cccs1)N1CCN(Cc2ccccc2)CC1
CCCC(=O)Nc1nnc(CC(=O)OCC)s1
N#CC1=C(SCc2ccccc2)NC(=O)C(C#N)C12CCCC2 (stereo not given)
Cc1cc(N(C)C)cc(C)[n+]1[O-]
CC(C)(C)NC(=O)c1cc(NC(=O)c2ccco2)cc(NC(=O)c2ccco2)c1
Cc1ccc2nc(NC(=O)C3CCN(S(=O)(=O)c4ccc5c(c4)oc(=O)n5C)CC3)sc2c1
COC(=O)[C@@H]1C[C@@]2(O)[C@H](O)[C@H](O)[C@H](O)C[C@H]2N1Cc1ccc(C)s1
COC(=O)Nc1nc2ccc(Sc3ccccc3)cc2[nH]1
